Eight molecules from PubChem BioAssay (NCI) can be followed below.

Holding throughout (assay): NCI-60 one-dose screen, 48 h (100 = growth as untreated, 0 = no growth, -100 = all killed)
The subject of one assay is SR leukemia. Conditions: 10 µM unless noted.
In another assay the test system is OVCAR-8 ovarian. The settings on record: 10 µM unless noted.
For the next assay, the system named is OVCAR-5 ovarian. Conditions: 10 µM unless noted.
The subject of a further assay is OVCAR-4 ovarian. Conditions: 10 µM unless noted.
The subject of a further assay is IGROV1 ovarian. The settings on record: 10 µM unless noted.
In another assay the test system is OVCAR-3 ovarian. Conditions: 10 µM unless noted.
A further assay relates to HS 578T breast. Conditions: 10 µM unless noted.
The next assay deals with NCI/ADR-RES ovarian. Conditions: 10 µM unless noted.
A further assay relates to BT-549 breast. Conditions: 10 µM unless noted.
Another assay relates to MDA-MB-435 melanoma. The settings on record: 10 µM unless noted.
For another assay, the system named is SW-620 colon. Conditions: 10 µM unless noted.
The test system of another assay is MCF7 breast. Conditions: 10 µM unless noted.
The subject of a further assay is HCT-116 colon. Conditions: 10 µM unless noted.
The test system of another assay is HCC-2998 colon. The settings on record: 10 µM unless noted.
Another assay has as its system KM12 colon. Conditions: 10 µM unless noted.
Another assay concerns T-47D breast. Conditions: 10 µM.
In another assay the test system is RPMI-8226 leukemia. The settings on record: 10 µM.
In the next assay the test system is SK-OV-3 ovarian. Conditions: 10 µM.

Compounds without any hit were thinned out: in the full panel of roughly 83,000, 20% have a hit.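 In brief: 96-well plates, 48 h treatment, single concentration, percent growth endpoint.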 A number with no mark means an inactive call. Active and inactive are the calls of the source. Rule for the calls: active = growth percent below 10; inactive = the rest.

Take `c1ccc2cc(Cn3c(-c4ccc5ccccc5c4)[n+](Cc4ccc5ccccc5c4)c4ccccc43)ccc2c1`: the growth was -27.8% (active) in the assay with SR leukemia; -62.9% (active) with OVCAR-8 ovarian; -12.2% (active) in the assay on OVCAR-5 ovarian; -17.2% (active) in the assay with OVCAR-4 ovarian; -74% (active) in the assay with IGROV1 ovarian; -96% (active) with OVCAR-3 ovarian. Besides, the growth was -58.9% (active) in the assay on HS 578T breast; 31.2% in the assay on NCI/ADR-RES ovarian; -46.5% (active) in the assay on BT-549 breast; -80.4% (active) with MDA-MB-435 melanoma; -85% (active) with SW-620 colon; -70.1% (active) with MCF7 breast. In addition, the values for the growth in the assay on HCT-116 colon, in the assay with HCC-2998 colon and with KM12 colon were -61% (active), -88.7% (active) and -90.6% (active), respectively.

Turning to `NC(=O)c1cccc(-n2ccc3cc(NC(=O)Nc4ccc(Cl)c(Cl)c4)ccc32)n1`, the growth in the assay with SR leukemia is 45.5%; with OVCAR-8 ovarian, 80.9%; in the assay on OVCAR-5 ovarian it was 106%; in the assay with OVCAR-4 ovarian, 68.2%; in the assay with IGROV1 ovarian, 87.9%; with OVCAR-3 ovarian, 82.9%. The growth was 58.5% with HS 578T breast; 91.8% in the assay with NCI/ADR-RES ovarian; 49.3% with T-47D breast; 65.8% in the assay with BT-549 breast; 61% in the assay with MDA-MB-435 melanoma; 94.2% in the assay with SW-620 colon. For the same molecule, the growth in the assay on MCF7 breast is 57.7%; with HCT-116 colon it was 71.9%; in the assay with HCC-2998 colon, 97.7%; in the assay with KM12 colon, 55.5%.

Take `COc1ccc(/C=N/OCC(O)CN2CCC(O)CC2)cc1OC1CCCC1` (stereo not drawn): the growth was 112% in the assay with SR leukemia; 110% in the assay with RPMI-8226 leukemia; 109% in the assay on OVCAR-8 ovarian; 100% with OVCAR-4 ovarian; 107% in the assay with IGROV1 ovarian; 114% in the assay with OVCAR-3 ovarian. For the same molecule, the growth in the assay with HS 578T breast is 108%; in the assay with NCI/ADR-RES ovarian, 104%; in the assay with BT-549 breast, 88.7%; in the assay on MDA-MB-435 melanoma it was 102%; with SW-620 colon it was 104%; in the assay on MCF7 breast, 94.7%. Besides, the growth was 89.6% with HCT-116 colon, 101% in the assay with HCC-2998 colon and 109% in the assay with KM12 colon.

Take `CCCCOC(=O)C1OC(Oc2ccc3c(C)cc(=O)oc3c2)[C@@H](OC(C)=O)C(OC(C)=O)C1OC(C)=O` (stereo partly drawn): the growth was 88.1% in the assay with SR leukemia; 97.9% with RPMI-8226 leukemia; 104% in the assay with OVCAR-8 ovarian; 101% in the assay with OVCAR-4 ovarian; 101% in the assay on IGROV1 ovarian; 108% in the assay on OVCAR-3 ovarian. Further, the growth in the assay with HS 578T breast was 101%; with NCI/ADR-RES ovarian it was 99.9%; with BT-549 breast, 103%; in the assay on MDA-MB-435 melanoma, 101%; with SW-620 colon, 102%; in the assay with MCF7 breast, 91.5%. In addition, the growth with HCC-2998 colon was 109%; in the assay with KM12 colon, 99.4%.

With `O=C1c2cc(S(=O)(=O)O)ccc2C(=O)c2c1cccc2[N+](=O)[O-]`, the growth in the assay on SR leukemia is 98.2%; with OVCAR-8 ovarian, 95.6%; with OVCAR-5 ovarian it was 110%; with OVCAR-4 ovarian it was 115%; in the assay with SK-OV-3 ovarian, 106%; with IGROV1 ovarian it was 120%. The growth with OVCAR-3 ovarian is 114%; with HS 578T breast, 106%; in the assay on NCI/ADR-RES ovarian, 111%; in the assay with T-47D breast it was 103%; in the assay on BT-549 breast, 98.3%; with MDA-MB-435 melanoma it was 105%. In addition, the growth with SW-620 colon was 110%; in the assay with MCF7 breast, 101%; in the assay on HCT-116 colon, 106%; with HCC-2998 colon, 110%; in the assay with KM12 colon, 104%.

As to `COC(=O)[C@H]1CCCN1C(=O)[C@H]1CCCN1C(=O)[C@@H](Cc1c[nH]c2ccccc12)NC(=S)Nc1cc(C(F)(F)F)cc(C(F)(F)F)c1`, the growth is 14.4% in the assay with SR leukemia; 66.8% in the assay with OVCAR-8 ovarian; 76.4% in the assay on OVCAR-5 ovarian; 44.6% in the assay on OVCAR-4 ovarian; 77.2% with SK-OV-3 ovarian; 22.7% with IGROV1 ovarian. In addition, the growth in the assay with OVCAR-3 ovarian is 48.3%; in the assay on HS 578T breast it was 12.3%; in the assay with NCI/ADR-RES ovarian, 89.9%; in the assay on T-47D breast, 50.2%; with BT-549 breast, 91.9%; with MDA-MB-435 melanoma, 31.6%. Moreover, the values for the growth with SW-620 colon, with MCF7 breast and with HCC-2998 colon were 64.2%, 26.1% and 31.8%, respectively.

Take `O=C(O)C[C@H](O)C[C@H](O)/C=C/c1c(C2CC2)nc2ccccc2c1-c1ccc(F)cc1`: the growth was 12.1% in the assay with SR leukemia; 61.5% with OVCAR-8 ovarian; 79% with OVCAR-5 ovarian; 111% with OVCAR-4 ovarian; 93.7% in the assay with SK-OV-3 ovarian; 53.4% with IGROV1 ovarian. The growth is 103% with OVCAR-3 ovarian; 70.1% in the assay on HS 578T breast; 37.2% with NCI/ADR-RES ovarian; 95.9% with T-47D breast; 75.1% with BT-549 breast; 93.9% in the assay with MDA-MB-435 melanoma. Moreover, the growth was 83.3% in the assay with SW-620 colon; 96.3% in the assay with MCF7 breast; 63.3% in the assay with HCT-116 colon; 99% in the assay on HCC-2998 colon; 102% in the assay on KM12 colon.

For `Cc1cc(C)c(S(=O)O)c(C)c1`, the growth in the assay on SR leukemia is 102%; in the assay on RPMI-8226 leukemia, 102%; in the assay on OVCAR-8 ovarian, 115%; in the assay with OVCAR-4 ovarian, 111%; in the assay on IGROV1 ovarian it was 129%; in the assay on OVCAR-3 ovarian, 120%. Besides, the growth with HS 578T breast is 104%; in the assay on BT-549 breast, 104%; in the assay on MDA-MB-435 melanoma, 103%; in the assay on SW-620 colon, 103%; with MCF7 breast it was 109%; in the assay with HCT-116 colon, 109%. Also, the growth in the assay on HCC-2998 colon was 110%; in the assay on KM12 colon, 112%.
